According to PubChem BioAssay:
Calls of active or inactive are those of the source. Unless noted, no rule for the calls is given here.

Assays:
[1] = tested on: Wnt5a (protein binding on small-molecule microarray); experiment: small molecules binding Wnt5a protein – biophysical, small-molecule microarray, 635/667 nm fluorescence, primary screen (AID 1142); conditions: 635 nm fluorescence, higher = more signal;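 also: fluorescence read at 667 nm with signal to noise per printed feature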
[2] = ATP-based viability of Huh7 replicon cells – cell-based, CellTiter-Glo luminescence, basal, 48 h, cytotoxicity control for HCV replication inhibitor project, primary screen (AID 1143); conditions: higher = more signal, called active from +8 up or from −8 down;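 also: Huh7 hepatoma cells carrying a hepatitis C replication reporter with no stimulus; test concentration not given here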
[3] = Pseudomonas biofilm growth suppression – PAO1 strain, BacTiter-Glo luminescence, LB-PBS, primary screen (AID 1144); conditions: P. aeruginosa PAO1 biofilm, 12 h, higher = more signal
[4] = basal CRE-LacZ reporter activity in PC12 – cell-based, unstimulated, primary screen (AID 1145); conditions: no forskolin, luminescence, 4.5 h, higher = more signal, called active from +8 up or from −8 down
[5] = forskolin-driven CRE-LacZ activity in PC12 – cell-based, CRE-LacZ reporter, forskolin-stimulated, primary screen (AID 1146); conditions: luminescence, 4.5 h, higher = more signal, called active from +8 up or from −8 down;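 also: PC12 cells with 6xCRE LacZ reporter stimulated by forskolin 10 µM; beta-galactosidase reporter signal reflecting CREB driven transcription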
[6] = molecular target: Streptavidin (Streptomyces avidinii) (UniProt P22629); experiment: compounds binding control protein streptavidin – biophysical, small-molecule microarray, 635/667 nm fluorescence, artefact control for SMM compound annotation, primary screen (AID 1147); conditions: higher = more signal;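 also: signal reflects streptavidin binding to arrayed compounds as a control protein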
[7] = probe aInhba binding on compound microarray – biochemical, small-molecule microarray, 635/667 nm fluorescence, primary screen (AID 1148); conditions: higher = more signal;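 also: score merges 667nm spot fluorescence with signal-to-noise for antibody binding to printed compounds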
Torsin-1A (Homo sapiens) [8] = molecular target: Torsin-1A (Homo sapiens) (UniProt O14656); experiment: TOR1A wild-type binding on microarray – cell lysate, small-molecule microarray, lysate, 635/667 nm, primary screen (AID 1149); conditions: COS7 hTOR1A-WT lysate, 635 nm fluorescence, higher = more signal
Torsin-1A (Homo sapiens) [9] = molecular target: Torsin-1A (Homo sapiens) (UniProt O14656); experiment: torsin A mutant lysate binding on microarrays – cell lysate, small-molecule microarray, COS7 lysate, 635/667 nm fluorescence, primary screen (AID 1150); conditions: COS7 hTOR1A mutant lysate, 635 nm fluorescence, higher = more signal;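 also: score pools 667 nm emission and signal to noise measuring lysate protein binding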
[10] = tested on: Sonic hedgehog protein (Shh); experiment: Sonic hedgehog microarray binding compounds – biochemical, small-molecule microarray, 635/667 nm fluorescence, primary screen (AID 1151); conditions: 635 nm fluorescence, higher = more signal;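 also: Shh protein binding to compounds spotted on small-molecule microarray slides; score combines spot fluorescence intensity with signal-to-noise across triplicate slides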

Chain of Torsin-1A (Homo sapiens) (O14656 whole entry, looked up): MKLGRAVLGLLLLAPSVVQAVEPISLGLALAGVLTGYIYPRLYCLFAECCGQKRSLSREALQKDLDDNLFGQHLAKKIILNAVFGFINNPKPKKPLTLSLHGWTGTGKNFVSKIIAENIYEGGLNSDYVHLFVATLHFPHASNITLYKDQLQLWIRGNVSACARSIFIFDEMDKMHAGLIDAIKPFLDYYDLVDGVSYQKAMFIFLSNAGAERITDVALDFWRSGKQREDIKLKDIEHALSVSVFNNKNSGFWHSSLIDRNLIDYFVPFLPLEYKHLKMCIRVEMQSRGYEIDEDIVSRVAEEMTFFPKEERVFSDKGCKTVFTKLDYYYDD
Chain of Streptavidin (Streptomyces avidinii) (P22629 whole entry, looked up): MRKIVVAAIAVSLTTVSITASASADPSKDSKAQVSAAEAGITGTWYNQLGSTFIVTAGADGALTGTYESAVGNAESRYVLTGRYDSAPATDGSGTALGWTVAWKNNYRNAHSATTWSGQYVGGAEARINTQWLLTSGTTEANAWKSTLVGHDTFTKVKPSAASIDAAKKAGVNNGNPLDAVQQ

Row | SMILES | composite z-score [1] | z-score [2] | z-score [3] | z-score [4] | z-score [5] | composite z-score [6] | composite z-score [7] | composite z-score (Torsin-1A (Homo sapiens) [8]) | composite z-score (Torsin-1A (Homo sapiens) [9]) | composite z-score [10]
1 | C[N+](C)(C)CCCC[C@@H]1NC(=O)[C@H]2C[C@@H](C(=O)O)[C@@H](c3ccc(O)cc3)N2C1=O | 0.0425 | -0.497 (inactive) | -1.19 (inactive) | 0.285 (inactive) | -0.744 (inactive) | -0.206 | 0.0051 | 0.049 | 0.38 | 1.22
2 | CCCCC(=C=CC[C@@H](O)c1ccc(OCCO)cc1)CCO | -0.032 | -1.75 (inactive) | 0.234 (inactive) | 7.73 (inactive) | -0.882 (inactive) | -0.217 | 0.0342 | 0.112 | 0.654 | 0.98
3 | CN1C(=O)C2C=CC(C(O)COCc3ccccc3)N(Nc3ccc([N+](=O)[O-])cc3[N+](=O)[O-])C2C1=O (stereo not given) | 0.727 | 0.615 (inactive) | -0.73 (inactive) | 1.01 (inactive) | -0.252 (inactive) | -0.387 | 0.0442 | -0.306 | 0.713 | -0.997
4 | C=CCNC(=O)[C@H]1[C@@H]2C(=O)O[C@@H](c3ccccc3)[C@@H](c3ccccc3)N2[C@@H](c2ccc(O)cc2)[C@]12C(=O)N(C(=O)OCCOC)c1ccc(C#Cc3ccc(OC)cc3)cc12 | 0.334 | -2.17 (inactive) | 0.649 (inactive) | -0.195 (inactive) | 1.43 (inactive) | 0.21 | 0.153 | 0.0502 | 0.651 | 1.21
5 | COCCOC(=O)N1C(=O)[C@@]2(c3cc(C#CC4=CCCCC4)ccc31)[C@H](c1ccc(O)cc1)N1[C@H](c3ccccc3)[C@H](c3ccccc3)OC(=O)[C@H]1[C@@H]2C(=O)N1CCc2cc(OC)c(OC)cc2C1 | -0.0266 | -0.713 (inactive) | 0.315 (inactive) | -0.375 (inactive) | 0.109 (inactive) | 0.112 | 0.103 | 0.175 | 0.893 | 0.514
6 | O=C1O[C@@H](c2ccccc2)[C@@H](c2ccccc2)N2[C@@H](c3ccc(OCCO)cc3)[C@]3(C(=O)Nc4ccc(C#CC5=CCCCC5)cc43)[C@@H](C(=O)Nc3nc4ccccc4s3)[C@H]12 | 0.256 | -1.89 (inactive) | -1.2 (inactive) | -0.698 (inactive) | -0.797 (inactive) | 0.549 | -0.145 | -0.0561 | 0.0025 | 1.43
7 | COCCOC(=O)N1C(=O)[C@@]2(c3cc(C#CC4=CCCCC4)ccc31)[C@H](C(=O)N1CCCCCCC1)[C@H]1C(=O)O[C@H](c3ccccc3)[C@H](c3ccccc3)N1[C@@H]2c1ccccc1OCCO | 0.393 | -5.21 (inactive) | -1.33 (inactive) | -1.7 (inactive) | -1.11 (inactive) | 1.04 | 0.806 | 0.801 | 0.824 | 1.62
8 | CC(C)c1ccc(NN2C(C(O)C3=C[C@H]4C[C@@H](C3)C4(C)C)C=CC3C(=O)N(c4ccccc4)C(=O)C32)cc1 (stereo not given in full) | 0.747 | -0.005 (inactive) | -0.335 (inactive) | 0.443 (inactive) | 0.551 (inactive) | 1.56 | 0.234 | 0.281 | 0.562 | -0.0766
9 | COc1cc(CO)cc(I)c1O[C@H]1C=C(C(=O)NCCO)C[C@@H](N(CCN2CCOCC2)C(=O)C2CCCO2)[C@@H]1O (stereo not given in full) | -0.103 | 0.0418 (inactive) | -0.137 (inactive) | 0.497 (inactive) | -1.04 (inactive) | -0.0582 | -0.256 | 0.404 | 0.0245 | -0.203
10 | Cc1ccc(S(=O)(=O)N2[C@@H](c3ccccc3)C(C(=O)O)=C[C@H]2C(C)(C)C)cc1 | 0.211 | -1.23 (inactive) | 0.137 (inactive) | 0.238 (inactive) | 0.926 (inactive) | 1.52 | 0.209 | 0.391 | 0.985 | 0.719
11 | COC(=O)C[C@H]1O[C@]2(C(=O)N(C)c3ccccc32)[C@@H](C)[C@@H]1[Si](C)(C)c1ccccc1 | 0.148 | -4.59 (inactive) | 0.115 (inactive) | -0.141 (inactive) | -0.477 (inactive) | 1.02 | -0.204 | 0.262 | 0.395 | 1.65
12 | C=CCC(OC(C)=O)[C@@H]1[C@@H](N(Cc2ccc(-c3ccccc3)cc2)C(=O)Cc2ccc(OC)cc2)c2cc(OCCCO)ccc2N1C(=O)Cc1ccc(OC)cc1 (stereo not given in full) | 0.0361 | -1.79 (inactive) | 1.04 (inactive) | 0.642 (inactive) | 0.482 (inactive) | 0.222 | 0.169 | 0.172 | 0.212 | 0.363
13 | Cc1ccc(S[C@]2(C(=O)NCC(C)C)CC(=O)N(C(C)C)[C@@H]2c2ccc(CO)cc2I)cc1 | 0.241 | -1.44 (inactive) | 0.502 (inactive) | 0.0909 (inactive) | 0.205 (inactive) | -0.807 | -0.173 | -0.782 | -0.607 | -1.07
14 | CC[C@H]1C2=C3C(CC[C@H]4C(OCc5ccc(F)cc5C(F)(F)F)OC[C@](C)([C@@H]34)N(C(=O)OC(C)(C)C)C2)C(COC(C)=O)C1COC(C)=O (stereo not given in full) | 0.374 | -1.35 (inactive) | 0.729 (inactive) | 0.204 (inactive) | 1.3 (inactive) | 1.3 | 0.214 | 0.129 | 0.168 | -1.2
15 | O=C1N(Cc2ccccc2)c2ccccc2C[C@@]12N=C(c1ccc(OCCCO)cc1)O[C@H]2c1ccccc1 | 0.378 | -3.89 (inactive) | -0.34 (inactive) | 1.87 (inactive) | -0.483 (inactive) | 0.798 | -0.0963 | -0.133 | 0.318 | 1.34
16 | O=C1O[C@H](c2ccccc2)[C@H](c2ccccc2)N2[C@H]1[C@@H](C(=O)N1CCCCCCC1)[C@]1(C(=O)Nc3ccc(C#CCCO)cc31)[C@H]2c1ccc(O)cc1 | 2.43 | -1.76 (inactive) | -0.575 (inactive) | -0.438 (inactive) | -1.23 (inactive) | 3.86 | 1.84 | 3.62 | 3.34 | 2.36
17 | CCOC(=O)C[C@H]1[C@H](OC(=O)c2ccccc2-c2ccccc2)[C@@H](NC(=O)CC(C)C)c2cc(OCCCO)ccc2N1C(=O)c1ccccc1 | 0.167 | -0.715 (inactive) | -0.829 (inactive) | 1.94 (inactive) | -0.103 (inactive) | -0.31 | -0.0178 | -0.278 | -0.161 | 1.51
18 | CCCC[C@@H](O)C1=C(C)Cn2c(=O)n(-c3ccccc3)c(=O)n2[C@H]1CO | 0.0027 | -1.07 (inactive) | -0.275 (inactive) | 1.77 (inactive) | -0.844 (inactive) | -0.463 | -0.251 | 0.0705 | 0.141 | 0.317
19 | COCCOC(=O)N1C(=O)[C@@]2(c3cc(C#CCNC(N)=O)ccc31)[C@H](c1ccccc1OCCO)N1[C@H](c3ccccc3)[C@H](c3ccccc3)OC(=O)[C@H]1[C@@H]2C(=O)N1CCCCCCC1 | 0.112 | -0.923 (inactive) | 0.342 (inactive) | 0.2 (inactive) | 1.97 (inactive) | 0.777 | 0.168 | 0.419 | 0.367 | 0.83
20 | O=C1C2C=CC(C(O)c3ccccn3)N(Nc3ccc([N+](=O)[O-])cc3)C2C(=O)N1c1ccccc1 (stereo not given) | 0.333 | -0.476 (inactive) | -0.277 (inactive) | 0.379 (inactive) | -0.0636 (inactive) | 1.24 | 0.0589 | -0.146 | 0.098 | 0.04
21 | CCc1cccc(NC(=O)O[C@H]2[C@H](OC(=O)Nc3ccccc3-c3ccccc3)[C@H](OC(=O)Nc3ccccc3-c3ccccc3)[C@@H](OC)O[C@@H]2CO)c1 | 0.947 | -5.67 (inactive) | -1.82 (inactive) | -0.506 (inactive) | -0.238 (inactive) | 0.284 | 0.0345 | 0.762 | 0.875 | 2.18
22 | CCCCC(=C=CC[C@H](O)c1cccc(OCCO)c1)C[C@H](O)c1cc(Cl)cc(Cl)c1O | 0.252 | -0.705 (inactive) | -0.915 (inactive) | 1.66 (inactive) | 0.0904 (inactive) | 0.428 | -0.0675 | 0.437 | 0.906 | 1.84
23 | COc1ccc([Si](C)(C)[C@H]2[C@H](CCO)O[C@@]3(C(=O)N(Cc4ccccc4)c4ccc(NC(=O)[C@H](C)O)cc43)[C@@H]2C)cc1 | 0.571 | -7.85 (inactive) | -1.29 (inactive) | 20.8 (active) | 1.12 (inactive) | 0.0684 | 0.0659 | 0.569 | 0.437 | 1.33
24 | COCCOC(=O)N1C(=O)[C@@]2(c3cc(C#CCNC(N)=O)ccc31)[C@H](C(=O)Nc1nc3ccccc3s1)[C@H]1C(=O)O[C@H](c3ccccc3)[C@H](c3ccccc3)N1[C@@H]2c1ccc(O)cc1 | 0.0623 | 0.284 (inactive) | 0.326 (inactive) | -0.168 (inactive) | -0.227 (inactive) | 0.753 | 0.189 | -0.227 | -0.023 | 0.527
25 | CCOC(=O)C1=C[C@@H](C(C)(C)C)N(S(=O)(=O)c2ccc(C)cc2)[C@H]1c1ccc(OC)cc1 | 0.474 | -4.94 (inactive) | -0.0448 (inactive) | 0.238 (inactive) | 0.334 (inactive) | 1.36 | 0.0541 | 0.795 | -0.198 | 0.523
26 | C=C(C(=O)CC[C@@H](OC(=O)c1ccccc1-c1ccccc1C(=O)O)c1ccc(CO)o1)C(C)C | 0.389 | -0.115 (inactive) | -0.306 (inactive) | 1.47 (inactive) | 1.73 (inactive) | -0.539 | 0.0051 | 1.28 | 0.317 | 1.65
27 | CN1C(=O)C2C=CC(C(O)c3ccc([N+](=O)[O-])cc3)N(Nc3ccccc3)C2C1=O (stereo not given) | 0.288 | 0.349 (inactive) | -0.898 (inactive) | 0.0535 (inactive) | -0.323 (inactive) | 1.65 | 0.179 | 0.0754 | 0.317 | -0.0538
28 | C=C(COC)C(=O)CC[C@H](OC(C)=O)c1ccc(CO)o1 | -0.0261 | -2.28 (inactive) | -0.824 (inactive) | -0.0884 (inactive) | 0.464 (inactive) | -0.0888 | -0.101 | -0.675 | -0.337 | 1.55
